Test results as given in PubChem BioAssay AID1814 (Broad Institute, 2009).
Out of some 300,000 compounds screened, about 22,000 (7.3%) were called active. Roughly 2% stayed inconclusive and do not appear here. Only a selection was taken, and actives are over-represented in it overall. Unmarked numbers belong to inactive results. No stated cut-off is given here; in the data, active means activity score below about -60%; inconclusive means mostly about -28% to -61%; inactive means positive scores.

Assay: Activators working through SNCA 5'UTR binding (MLPCN) (AID 1814)
Conditions: alpha-synuclein 5'UTR reporter, activators screen; active compounds read low; tested at 7.5 µM

Compound	activity score
COc1ccc(-c2csc(-c3cccs3)n2)cc1OC	-154% (active)
COc1cccc(NC(=S)NCc2ccccn2)c1	-101% (active)
O=c1[nH]c(/C=C/c2cccc(Br)c2)nc2ccccc12	-125% (active)
COc1cc(/C=C(\C#N)c2nc3c(s2)CC(C)CC3)ccc1O (centres undefined)	-208% (active)
O=C(c1cc(COc2c(F)cccc2F)on1)N1CCSCC1	-165% (active)
CCOc1cccc2c1OC1(CCCCC1)N1N=C(c3cccnc3)CC21 (centres undefined)	-77% (active)
CCCCCc1ccc(-c2ccc(OCC)cc2)nc1	79.7%
Cc1cccc(CS(=O)(=O)c2ncc(Cl)c(C(=O)Nc3ccc(F)cc3)n2)c1	59.7%
CC[C@]1(O)C[C@@H]2CN(CCc3c([nH]c4ccccc34)[C@@](C(=O)OC)(c3cc4c(cc3OC)N(C)[C@H]3[C@@](O)(C(=O)OC)[C@H](OC(C)=O)[C@]5(CC)C=CCN6CC[C@]43[C@@H]65)C2)C1	77.2%
COc1cccc(C(=O)Nc2nc3ccc(S(C)(=O)=O)cc3s2)c1	-102% (active)
COc1ccc(C(=O)Nc2ccc(F)cc2F)cc1	-88.9% (active)
Cc1nc(NC(=O)C2CCCCC2)sc1C	-136% (active)
NNc1nc2c(Cl)cccc2s1	-119% (active)
CCOC(=O)c1ccc2c(c1)nc(C)n2CC	-141% (active)
Nc1nnc(SCC(=O)Nc2ccc3nc(SCC(=O)Nc4ccccc4)sc3c2)s1	-107% (active)
COCc1cc(C)nc(SCC(=O)Nc2cccc(C)c2)c1C#N	-67.6% (active)
COCCCNC(=S)NC(=O)c1ccccc1	-88.8% (active)
O=C(Nc1cccc(Br)c1)c1ccc2snnc2c1	-93% (active)
CCCc1ccc(-c2csc(NC(=O)Cc3cccs3)n2)cc1	-66.4% (active)
Oc1ccc(-c2csc(Nc3cccnc3)n2)cc1	-116% (active)
Cc1cc(/C=C2/SC(=O)N(CC(=O)OC(C)C)C2=O)c(C)n1C	-159% (active)
Clc1ccc(-c2cc(-c3ccccn3)on2)c(Cl)c1	108%
Cc1ccnc(NC(=O)CCNS(=O)(=O)c2ccc(C)c(C)c2)c1	-87.9% (active)
CCN1CCN(c2ccc(NC(=O)c3cnccn3)cc2)CC1	-97.4% (active)
O=c1c2c(nc3cc(-c4cccc(Cl)c4)[nH]n13)CCCC2	18.5%
O=C(Nc1ccccc1)Nc1nc2ccccc2s1	-64.8% (active)

Compound	activity score
Brc1ccc(-c2noc(-c3ccccc3)n2)o1	-80.6% (active)
CCCCOc1ccc(-c2nnc(-c3ccco3)o2)cc1	60.2%
Cn1sc(NC(=O)c2ccccc2)nc1=O	-72.7% (active)
O=C(CCSc1ccccc1)N1CCN(c2ccccc2F)CC1	-115% (active)
Cc1nc(-c2ccccc2)sc1C(=O)/C=C/N(C)C	-76.2% (active)
COc1ccc(-c2csc(Cc3nc(O)cs3)n2)cc1	-207% (active)
C/C(=N/Nc1nc(-c2ccccc2)c(CC(=O)O)s1)c1ccccc1	-168% (active)
COc1ccc(-c2cc3n(n2)CCc2nc4ccccc4n2-3)cc1	-137% (active)
O=C(Nc1ccccc1F)c1ccc2c(c1)OCO2	-199% (active)
Nc1cccc(CCc2nc3ccccc3[nH]2)c1	-77.9% (active)
NS(=O)(=O)c1ccc(N=Nc2c(O)[nH]c3ccc(Br)cc23)cc1	-119% (active)
C=CCn1c(C)cc(C2=NNC(=NCC)SC2)c1C	105%
Cc1ccc(-c2nc(-c3ccncc3)no2)c(C)c1	-108% (active)
COc1ccc2occ(C(=O)c3ccc(N=C(C)N(C)C)cc3)c2c1	-75.8% (active)
CC(=O)Nc1ccc(Nc2c([N+](=O)[O-])cc(S(C)(=O)=O)cc2[N+](=O)[O-])cc1	-75.2% (active)
CC1Cc2ccccc2N1C(=O)CSc1nc2ccccc2o1 (centres undefined)	-87.9% (active)
Cc1ccc(-c2cc(=O)c3ccc(F)cc3[nH]2)cc1	-68.9% (active)
Cc1cc(=O)n2[nH]c(-c3cccc(Cl)c3)cc2n1	-79% (active)
S=C(NCc1ccco1)Nc1ccc2c(c1)OCCO2	-105% (active)
O=C(Nc1ccccc1Cl)Nc1cccc2cccnc12	-162% (active)
CCCNC(=O)c1c(Cl)cnn1-c1ccc(C)cc1	-137% (active)
O=C(NCc1ccco1)c1sc2cccc(F)c2c1Cl	-99.4% (active)
COc1ccc(-c2noc(-c3ccc(C)cc3)n2)cc1	-153% (active)
COc1cccc(/C=N/Nc2cc(C)nc(-c3ccccc3O)n2)c1O	82.8%
COc1ccc2c(c1)CCc1c(C(=O)N3CCCC3)noc1-2	-103% (active)
Cc1cc(NC(=O)CSc2nc3c(cc2C#N)CCCCC3)no1	-104% (active)

Compound	activity score
COc1ccc(/C=N/Nc2ncnc3sc4c(c23)CCCC4)cc1O	-197% (active)
CCc1ccc(-c2cc(C(=O)NN3CCN(C)CC3)c3ccccc3n2)cc1	-112% (active)
CC(C)Sc1ncnc2c1cnn2-c1ccccc1	-82.1% (active)
Cc1noc(C)c1/C=N/Nc1ccc2ccccc2n1	-146% (active)
Cc1ccc(SCCSc2ncccn2)cc1	-110% (active)
O=C1NC(c2ccncc2)Nc2sc3c(c21)CCCC3 (centres undefined)	-66.2% (active)
COc1ccc(OC)c(C2C3=C(N=c4s/c(=C\c5cccc(O)c5)c(=O)n42)c2ccccc2CC3)c1 (centres undefined)	58.4%
O=C(c1ccccc1)c1ccc(OC(=O)N2CCCC2)cc1	-65.8% (active)
COc1ccc2oc(-c3cccc(NC(=O)CSc4ccc(Cl)cc4)c3)nc2c1	-97.9% (active)
Cc1ccc(-n2ncc3c2ncn2nc(-c4ccco4)nc32)c(C)c1	-88.8% (active)
Oc1ccc(/C=N/Nc2ccc(C(F)(F)F)cn2)cc1O	-195% (active)
CN1C(=O)/C(=C/C=C2\SCCN2C)OC1=S	-169% (active)
COC(=O)c1ccc(-n2cnc3ccccc32)nc1	-117% (active)
COc1cc(Cl)ccc1OCc1cc(C(=O)N2CC[C@@H]3CCCC[C@H]3C2)no1	-69% (active)
COCCN(C(=O)c1ccco1)c1nnc(-c2ccc(OC)cc2)s1	-68.7% (active)
Cc1cccc(N2Cc3ccccc3C2=NC(=O)c2ccc(Cl)nc2)c1	-115% (active)
O=C(Nc1ccc([N+](=O)[O-])cc1)OCCc1ccccn1	-144% (active)
CC(=O)c1ccc(S(=O)(=O)N2CCN(C(=O)/C=C/c3ccc4ccccc4n3)CC2)cc1	62.4%
COC(=O)c1c(NC(=O)c2ccc(S(=O)(=O)N3CCOCC3)cc2)sc2c1CCN(C(C)C)C2	-85.3% (active)
CC1(C)CCSC(/C=C/c2ccccc2)=N1	-123% (active)
CCOc1ccc(C(=O)Nc2nccs2)cc1[N+](=O)[O-]	-123% (active)
CC(=O)Nc1ccc(NC(=O)CN2CCCC(C)C2)c(Cl)c1 (centres undefined)	-105% (active)
CCCCOc1ccc(CSC(=N)N)cc1[N+](=O)[O-]	-91.9% (active)
O=C(NCc1cccnc1)C(=O)Nc1nc(-c2ccccc2)cs1	-99% (active)
CCCc1nnc(NC(=O)c2cccs2)s1	-80.1% (active)
N#CC1=C(N)Oc2cc(O)ccc2C1C1CCCCC1 (centres undefined)	-65.6% (active)

Compound	activity score
Cc1nonc1NC(=O)c1oc2ccccc2c1C	-127% (active)
O=C(Nc1ccc2oc(-c3ccc4ccccc4c3)nc2c1)c1cccs1	-233% (active)
CCOC(=O)/C(C#N)=C/c1ccc(OCC(=O)Nc2ccccc2)c(OC)c1	-119% (active)
O=C(N/N=C/c1ccc([N+](=O)[O-])o1)c1cccc(S(=O)(=O)N2CCOCC2)c1	-81.1% (active)
CCCOc1ccccc1C1CC(=O)Nc2cc3c(cc21)OCO3 (centres undefined)	111%
COc1ccc2nc(SCc3ccccc3)nc(C)c2c1	-70.7% (active)
O=C(Nc1ccccc1)c1ccc2c(c1)OCO2	-148% (active)
Cc1ccc(NC(=O)c2ccc(Oc3ncccn3)cc2)cc1	-124% (active)
COc1ccc(C(=O)/C=C/c2ccc(-c3ccccc3)cc2)cc1CSCC(=O)O	-90% (active)
Cc1csc(NC(=O)CSc2nnc(-c3cccnc3)o2)n1	-101% (active)
NS(=O)(=O)c1ccccc1NC(=O)c1c(O)c2ccccc2[nH]c1=O	-64.6% (active)
O=C(Cn1ncc(N2CCCC2)c(Br)c1=O)c1ccc(Cl)cc1	-92.2% (active)
CNC(=O)/C(C#N)=C/c1c(F)cccc1Cl	-73.3% (active)
COc1cccc(/C=N/Nc2ncc(C(F)(F)F)cc2Cl)c1O	76.7%
O=C(NCCC1=CCCCC1)c1ccc(Cl)c([N+](=O)[O-])c1	-108% (active)
CC(=O)c1ccc(Oc2cc(C)nc(-n3nc(C)cc3C)n2)cc1	80.1%
Fc1ccc(COc2ccc(-c3nnco3)cc2)cc1	-126% (active)
O=C1C(C=NCC2CCCO2)=C(O)c2ccccc21 (centres undefined)	-95.6% (active)
COc1ccc(OCC(=O)Nc2cc(C)c(Cl)cc2OC)c([N+](=O)[O-])c1	-102% (active)
Cc1cc(C(=O)N/N=C/c2ccccc2[N+](=O)[O-])c(C)o1	-112% (active)
CSc1ccccc1OCc1cc(C(=O)N2C[C@H]3CC[C@H]2C3)no1	-85.5% (active)
C/C(=N\Nc1nc2ccccc2[nH]1)c1cccs1	-116% (active)
Cc1ccc(-c2nn(-c3ccccc3)cc2/C=C2\SC(=S)N(CCCCCC(=O)O)C2=O)o1	-89.9% (active)
CCn1c(CNc2ccc(OC)cc2)nnc1SCC(=O)c1ccc(OC)cc1	-63.6% (active)
Cc1ccc(C(=O)Cc2nnc(C)s2)cc1	-98.4% (active)
COC(=O)Cc1csc(/N=C/c2c(O)n(-c3cccc(C(F)(F)F)c3)c(=O)c3ccccc23)n1	81.8%
